Measured values taken from PubChem BioAssay (NCATS).
Records with an inconclusive call do not appear. A number with no mark means an inactive call. The source made the active and inactive calls. The call rests on the fitted dose curve; in most records, active means well fitted curve in the direction sought with a large enough effect; inconclusive means small, poorly fitted or top-dose-only effect, or another doubt; inactive means no such curve, though single readings can be large; an effect the other way counts as inactive or inconclusive.

What was measured:
[1] = Quantitative High-Throughput drug screen in 47 multiple myeloma cell lines against the NCATS MIPE library collection: MOLP8_DSMZ cell viability assay (AID 1918977); further: nearly all actives have a fitted effect of over 45% in size
Procedure, shortened: (§1)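 Myeloma cells (500/well) treated with MIPE 4.0 compounds for 48 h at 37 °C, 5% CO2. Viability read as ATP via CellTiter-Glo luminescence after 5 min at RT; DMSO-only wells = 100%, media-only = 0% viability.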

[2] = Quantitative High-Throughput drug screen in 47 multiple myeloma cell lines against the NCATS MIPE library collection: MM1R_ATCC cell viability assay (AID 1918981); further: nearly all actives have a fitted effect of over 35% in size; further: potency means the concentration at half of the fitted maximal effect
Procedure, shortened: as §1

[3] = Quantitative High-Throughput drug screen in 47 multiple myeloma cell lines against the NCATS MIPE library collection: LP1_DSMZ cell viability assay (AID 1918982); further: nearly all actives have a fitted effect of over 35% in size
Procedure, shortened: as §1

[4] = Quantitative High-Throughput drug screen in 47 multiple myeloma cell lines against the NCATS MIPE library collection: KMS28PE_JCRB cell viability assay (AID 1918983); further: nearly all actives have a fitted effect of over 35% in size
Procedure, shortened: as §1

[5] = Quantitative High-Throughput drug screen in 47 multiple myeloma cell lines against the NCATS MIPE library collection: L363_DSMZ cell viability assay (AID 1918984); further: nearly all actives have a fitted effect of over 40% in size; further: potency means the concentration at half of the fitted maximal effect
Procedure, shortened: as §1

[6] = Quantitative High-Throughput drug screen in 47 multiple myeloma cell lines against the NCATS MIPE library collection: KMS34_JCRB cell viability assay (AID 1918985); further: nearly all actives have a fitted effect of over 40% in size; further: potency means the concentration at half of the fitted maximal effect
Procedure, shortened: as §1

[7] = Quantitative High-Throughput drug screen in 47 multiple myeloma cell lines against the NCATS MIPE library collection: OCIMY7_PLB cell viability assay (AID 1918987); settings: OCI-MY7 myeloma viability, CellTiter-Glo ATP, 48 h; viability (% of DMSO): at 45.8 µM; further: nearly all actives have a fitted effect of over 65% in size; further: potency means the concentration at half of the fitted maximal effect; on viability (% of DMSO): series mostly up to about 46 µM
Procedure, shortened: as §1

[8] = Quantitative High-Throughput drug screen in 47 multiple myeloma cell lines against the NCATS MIPE library collection: OCIMY5_PLB cell viability assay (AID 1918988); further: nearly all actives have a fitted effect of over 65% in size; further: potency means the concentration at half of the fitted maximal effect
Procedure, shortened: as §1

[9] = Quantitative High-Throughput drug screen in 47 multiple myeloma cell lines against the NCATS MIPE library collection: U266_ATCC cell viability assay (AID 1919864); further: nearly all actives have a fitted effect of over 35% in size; further: potency means the concentration at half of the fitted maximal effect
Procedure, shortened: as §1

[10] = Quantitative High-Throughput drug screen in 47 multiple myeloma cell lines against the NCATS MIPE library collection: NCIH929_DSMZ cell viability assay (AID 1918978); further: nearly all actives have a fitted effect of over 35% in size; further: potency means the concentration at half of the fitted maximal effect
Procedure, shortened: as §1

[11] = Quantitative High-Throughput drug screen in 47 multiple myeloma cell lines against the NCATS MIPE library collection: OCIMY1_PLB cell viability assay (AID 1918979); further: nearly all actives have a fitted effect of over 35% in size; further: potency means the concentration at half of the fitted maximal effect; on viability: series mostly up to about 46 µM
Procedure, shortened: as §1

[12] = Quantitative High-Throughput drug screen in 47 multiple myeloma cell lines against the NCATS MIPE library collection: MM1S_ATCC cell viability assay (AID 1918980); further: nearly all actives have a fitted effect of over 45% in size; further: potency means the concentration at half of the fitted maximal effect
Procedure, shortened: as §1

[13] = Quantitative High-Throughput drug screen in 47 multiple myeloma cell lines against the NCATS MIPE library collection: OPM1_PLB cell viability assay (AID 1918989); further: nearly all actives have a fitted effect of over 40% in size; further: potency means the concentration at half of the fitted maximal effect
Procedure, shortened: as §1

[14] = Quantitative High-Throughput drug screen in 47 multiple myeloma cell lines against the NCATS MIPE library collection: SKMM1_PLB cell viability assay (AID 1919863); settings: SKMM1 myeloma viability, CellTiter-Glo ATP, 48 h; viability: stronger effect = lower value; further: nearly all actives have a fitted effect of over 35% in size; further: potency means the concentration at half of the fitted maximal effect; on viability: series mostly up to about 46 µM
Procedure, shortened: as §1

[15] = Quantitative High-Throughput drug screen in 47 multiple myeloma cell lines against the NCATS MIPE library collection: XG1_PLB cell viability assay (AID 1919866); further: nearly all actives have a fitted effect of over 35% in size; further: potency means the concentration at half of the fitted maximal effect
Procedure, shortened: as §1

[16] = Quantitative High-Throughput drug screen in 47 multiple myeloma cell lines against the NCATS MIPE library collection: VP6_DJ cell viability assay (AID 1919867); further: nearly all actives have a fitted effect of over 40% in size; further: potency means the concentration at half of the fitted maximal effect
Procedure, shortened: as §1

[17] = Quantitative High-Throughput drug screen in 47 multiple myeloma cell lines against the NCATS MIPE library collection: XG6_PLB cell viability assay (AID 1919865); further: nearly all actives have a fitted effect of over 40% in size; further: potency means the concentration at half of the fitted maximal effect
Procedure, shortened: as §1

Structure (SMILES): O=C(O)c1ccccc1C(=O)Nc1ccc(-c2ccccc2)cc1
- Potency [1]: inactive
- Potency [2]: inactive
- Potency [3]: inactive
- Potency [4]: inactive
- Potency [5]: inactive
- Potency [6]: inactive
- Potency [7]: inactive
- Potency [8]: inactive
- Potency [9]: inactive

Structure (SMILES): COc1ccc2c3c1OC1C[C@@H](O)C=C[C@@]31CCN(C)C2 (some centres not stated)
- Potency [10]: 16.6 µM (active)
- Potency [11]: inactive
- Potency [12]: 20.9 µM (active)
- Potency [2]: inactive
- Potency [3]: inactive
- Potency [4]: inactive
- Potency [6]: inactive
- Potency [8]: 10.5 µM (active)
- Potency [13]: inactive
- viability [14]: 103%
- Potency [9]: 4.18 µM (active)
- Potency [15]: 5.9 µM (active)

Structure (SMILES): O=c1cc(-c2ccccc2)oc2cc(O)cc(O)c12
- Potency [10]: inactive
- Potency [11]: inactive
- Potency [2]: inactive
- Potency [5]: 16.6 µM (active)
- Potency [6]: inactive
- Potency [13]: inactive
- viability [14]: 139%
- Potency [9]: inactive

Structure (SMILES): O=C(O)c1c(Cl)c(Cl)c(Cl)c(Cl)c1-c1c2cc(I)c(=O)c(I)c-2oc2c(I)c(O)c(I)cc12
- Potency [10]: 6.62 µM (active)
- Potency [12]: 6.62 µM (active)
- Potency [2]: 13.2 µM (active)
- Potency [8]: 13.2 µM (active)
- Potency [13]: 9.35 µM (active)
- Potency [15]: 5.9 µM (active)
- Potency [16]: 14.8 µM (active)

Structure (SMILES): COCCCCC(=NOCCN)c1ccc(C(F)(F)F)cc1
- Potency [11]: inactive
- Potency [12]: 16.6 µM (active)
- Potency [5]: inactive
- Potency [6]: 3.72 µM (active)
- Potency [8]: 23.5 µM (active)
- Potency [13]: 23.5 µM (active)
- Potency [9]: 16.6 µM (active)

Structure (SMILES): CC=CCC(C)C(O)C1C(=O)NC(CC)C(=O)N(C)CC(=O)N(C)C(CC(C)C)C(=O)NC(C(C)C)C(=O)N(C)C(CC(C)C)C(=O)NC(C)C(=O)NC(C)C(=O)N(C)C(CC(C)C)C(=O)N(C)C(CC(C)C)C(=O)N(C)C(C(C)C)C(=O)N1C (configuration not stated)
- Potency [12]: inactive
- Potency [9]: inactive

Structure (SMILES): CCCCCCCCCCCC1=C(O)C(=O)C=C(O)C1=O
- Potency [11]: inactive
- Potency [5]: 0.469 µM (active)
- Potency [7]: 10.5 µM (active)
- Potency [8]: 29.6 µM (active)
- Potency [13]: 3.72 µM (active)
- Potency [17]: 0.372 µM (active)

Structure (SMILES): c1ccc2c(-c3cnn4cc(-c5ccc(N6CCNCC6)cc5)cnc34)ccnc2c1
- Potency [14]: 9.35 µM (active)
- Potency [9]: 8.33 µM (active)

Structure (SMILES): Cc1cccc(Nc2nc(-c3ccncc3)cs2)c1
- Potency [5]: 18.7 µM (active)
- Potency [13]: 14.8 µM (active)
- Potency [9]: inactive
- Potency [16]: 18.7 µM (active)

Structure (SMILES): C=CCc1ccc(O)c(-c2ccc(O)c(CC=C)c2)c1
- Potency [12]: 18.7 µM (active)
- Potency [8]: 18.7 µM (active)
- Potency [9]: 16.6 µM (active)
- Potency [17]: 14.8 µM (active)
- Potency [15]: 18.7 µM (active)
- Potency [16]: 20.9 µM (active)

Structure (SMILES): CO[C@H]1C[C@@H]2CC[C@@H](C)[C@@](O)(O2)C(=O)C(=O)N2CCCC[C@@H]2C(=O)O[C@H]([C@H](C)C[C@@H]2CC[C@H](OC(=O)C(C)(CO)CO)[C@H](OC)C2)CC(=O)[C@H](C)C=C(C)[C@@H](O)[C@@H](OC)C(=O)[C@H](C)C[C@H](C)C=CC=CC=C1C
- Potency [12]: inactive
- Potency [7]: 14.8 µM (active)
- Potency [16]: 20.9 µM (active)

Structure (SMILES): Cc1ccn(-c2ccc(-c3ncco3)cc2)c(=O)c1-c1ccc2nc(N)ncc2c1
- Potency [10]: inactive
- Potency [11]: inactive
- Potency [3]: inactive
- Potency [4]: inactive
- Potency [7]: 0.935 µM (active)
- Potency [13]: 3.72 µM (active)
- viability [14]: 99.5%
- Potency [15]: 3.72 µM (active)
- Potency [16]: 1.66 µM (active)

Structure (SMILES): NC1=N[C@@]2(c3cc(NC(=O)c4ccc(F)cn4)ccc3F)COC[C@@H]2CS1
- Potency [11]: inactive
- Potency [4]: inactive
- Potency [5]: 0.418 µM (active)
- Potency [8]: 23.5 µM (active)
- Potency [13]: 16.6 µM (active)
- viability [14]: 111%
- Potency [17]: 3.72 µM (active)
- Potency [16]: 13.2 µM (active)

Structure (SMILES): CCn1cc(C(=O)O)c(=O)c2ccc(C)nc21
- Potency [1]: inactive
- Potency [2]: inactive
- Potency [3]: inactive
- Potency [5]: inactive
- Potency [6]: inactive
- Potency [13]: inactive
- viability [14]: 130%
- Potency [17]: inactive
- Potency [15]: inactive

Structure (SMILES): O=C(CCCCCCC(=O)Nc1ccccc1)NO
- Potency [11]: 5.9 µM (active)
- Potency [12]: 2.96 µM (active)
- Potency [2]: 2.09 µM (active)
- Potency [5]: 1.87 µM (active)
- Potency [6]: 1.87 µM (active)
- Potency [7]: 2.35 µM (active)
- Potency [8]: 2.64 µM (active)
- Potency [13]: 1.32 µM (active)
- Potency [14]: 3.72 µM (active)
- Potency [9]: 5.9 µM (active)
- Potency [15]: 2.96 µM (active)
- Potency [16]: 0.833 µM (active)

Structure (SMILES): NC(=O)c1cccc2[nH]c(-c3ccc([C@H]4CCCN4)cc3F)nc12
- Potency [11]: inactive
- Potency [3]: inactive
- Potency [5]: 14.8 µM (active)
- Potency [8]: 20.9 µM (active)
- Potency [13]: 14.8 µM (active)
- Potency [15]: 8.33 µM (active)

Structure (SMILES): Cc1ccc([C@@H]2O[C@H](CO)[C@@H](O)[C@H](O)[C@@H]2O)cc1Cc1ccc(-c2ccc(F)cc2)s1
- Potency [1]: inactive
- Potency [2]: 18.7 µM (active)
- Potency [4]: inactive
- Potency [6]: 23.5 µM (active)
- Potency [13]: 20.9 µM (active)
- viability [14]: 118%

Structure (SMILES): CC1(C)Cc2c(sc(NC(=S)NC(=O)c3ccccc3)c2C(=O)O)CO1
- Potency [11]: inactive
- Potency [12]: 18.7 µM (active)
- Potency [2]: inactive
- Potency [3]: inactive
- Potency [4]: inactive
- Potency [6]: inactive
- Potency [13]: inactive
- Potency [17]: 14.8 µM (active)
- Potency [15]: inactive
- Potency [16]: 8.33 µM (active)

Structure (SMILES): Cc1ccc(/C=N/NC(=O)c2ccccc2Oc2ccccc2)o1
- Potency [11]: inactive
- Potency [12]: 18.7 µM (active)
- Potency [5]: inactive
- Potency [8]: 16.6 µM (active)
- Potency [15]: 11.8 µM (active)
- Potency [16]: inactive
